SMN2 splice enh – SMN2 splice variant enhancement; 210,000 tested, 2.8% active; Potency, µM (top dose mostly 46.1 µM), for inactives: top-dose activity change, positive = activation, hits mostly activators; HEK293 SMN2-luciferase splicing reporter, luminescence, 30-36 h; further: % of control where 0% means no effect; nearly all actives have a fitted effect of over 55% in size
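HEK293 cells carry an SMN2 […]–luciferase reporter in which exon 7 inclusion puts luciferase in frame. Cells were plated 10-12 h before compound addition, then incubated 30-36 h at 37C. ONE-Glo luminescence was read; sodium butyrate at 4.5 mM final served as control.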
ELG1 genotoxic – inducers of genotoxicity in HEK293T ELG1-luciferase cells; HEK293T ELG1-luciferase reporter, luminescence, 16 h; Potency, µM (top dose mostly 46 µM), inactives show at the top dose activity change, positive = activation, usual class: activators; AID 504466; 330,000 tested, 1.3% active; further: % of control where 0% means no effect; nearly all actives have a fitted effect of over 60% in size
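HEK293T cells expressing luciferase-tagged ELG1 were treated with compound or DMSO for 16 hr at 37°C. Luciferase activity was then read after 30 min with ONE-Glo at room temperature; rising signal flags genetic stress.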
Rab9 prom act – activates the Rab9 promoter. AID 485297. 320,000 tested, 2.8% active. Huh7 Rab9 promoter-luciferase reporter, luminescence, 24 h. Potency, µM (highest dose often 9.22 µM), inactives show at the highest dose activation, negative = inhibition, most hits filed as activators; further: % of control where 0% means no effect; nearly all actives have a fitted effect of over 60% in size
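Rab9 promoter-driven luciferase in stably transfected Huh7 cells; 1500 cells/well rested 2 h, exposed to compound in DMSO for 24 h at 37 °C, 5% CO2. Luminescence read 10 min after adding luciferase reagent at ambient temperature.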
NPC1 prom act – activates the NPC1 promoter; Huh7 NPC1 promoter luciferase reporter, 24 h; 320,000 tested, 2.4% active; Potency, µM (top dose mostly 9.22 µM), for the others: top-dose activation, hits mostly activators; AID 485313; further: % of control where 0% means no effect; nearly all actives have a fitted effect of over 60% in size
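Compounds in DMSO were transferred onto Huh7 NPC1-luciferase reporter cells pre-incubated 2 h; after 24 h at 37 °C, Amplite reagent was dispensed and luminescence recorded 10 min later.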
FLuc counter – inhibits or activates purified firefly luciferase, miR-21 counter-screen. P08659. purified FLuc, Km substrates, luminescence inhibition. Potency, µM (top dose mostly 57.5 µM), inactives show at the top dose activity change, negative = inhibition, hits mostly inhibitors. 360,000 tested, 6.9% active. AID 588342;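 further: plate controls were vehicle for no effect and reference inhibitor for full effect; nearly all actives have a fitted effect of over 55% in size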
Target sequence (P08659 whole entry, looked up): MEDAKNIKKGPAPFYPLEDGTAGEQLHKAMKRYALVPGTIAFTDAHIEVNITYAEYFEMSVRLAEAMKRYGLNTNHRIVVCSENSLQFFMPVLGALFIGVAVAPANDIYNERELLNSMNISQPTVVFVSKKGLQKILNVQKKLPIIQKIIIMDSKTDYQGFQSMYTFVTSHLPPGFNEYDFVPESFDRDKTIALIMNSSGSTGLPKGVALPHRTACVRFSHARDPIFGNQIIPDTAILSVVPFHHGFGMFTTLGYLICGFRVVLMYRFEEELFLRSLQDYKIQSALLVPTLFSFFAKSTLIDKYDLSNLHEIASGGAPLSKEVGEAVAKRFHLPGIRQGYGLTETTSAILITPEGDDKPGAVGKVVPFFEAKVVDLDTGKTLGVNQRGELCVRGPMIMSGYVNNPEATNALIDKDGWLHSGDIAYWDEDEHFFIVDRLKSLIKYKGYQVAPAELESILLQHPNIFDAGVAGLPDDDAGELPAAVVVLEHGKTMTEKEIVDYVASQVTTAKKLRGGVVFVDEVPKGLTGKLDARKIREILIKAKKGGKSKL
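Purified P. pyralis luciferase, 10 nM final, with Km-level 10 uM D-luciferin and 10 uM ATP in 50 mM Tris acetate pH 7.5, 10 mM Mg acetate, 0.01% Tween-20, 0.05% BSA; 6-point qHTS titration about 60 µM downward; luminescence read.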
Luc counter – blocks Kinase-Glo luciferase, a counter-screen artifact; Potency, µM (doses to about 38.3 µM), inactives show at the highest dose activity change, negative = inhibition, actives largely listed as inhibitors; Kinase-Glo luciferase, ATP luminescence, 8 min; 200,000 tested, 0.28% active; AID 1379; further: on the % scale 0 is the no-effect control and ±100 the full control effect; nearly all actives have a fitted effect of over 60% in size
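Compounds were added to a substrate mix at pH 7.2 (50 mM imidazole, 10 uM ATP, within the enzyme's linear range), followed by Kinase-Glo detection reagent; luminescence was measured after 8 minutes at ambient temperature.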
An asterisk follows results filed as active; u = inconclusive; x = not tested or not shown; [ ] = remark or other dose. The list is not random: actives were taken first. Their share in the collection is about 7.5%. The call rests on the fitted dose curve; in most records, active means well fitted curve in the direction sought with a large enough effect; inconclusive means small, poorly fitted or top-dose-only effect, or another doubt; inactive means no such curve, though single readings can be large; an effect the other way counts as inactive or inconclusive. Potency means the concentration at half of the fitted maximal effect.

SMILES	SMN2 splice enh	ELG1 genotoxic	Rab9 prom act	NPC1 prom act	FLuc counter	Luc counter
COc1ccc(C(=O)NCc2nnnn2-c2ccc(C)c(C)c2)cc1	x	x	x	x	-1%	x
CCc1ccc(NC(=S)NC(=O)CC(C)C)cc1	8.9µM*	u	u	u	7.6µM*	-4%
COc1ccc2c(c1)c(CC(=O)O)c(C)n2Cc1ccc(F)cc1	-1%	x	x	x	x	2%
O=C(/C=C/c1cccs1)Nc1ccc(Br)cn1	14µM*	9.2µM*	u	u	3µM*	-3%
COc1ccc(CCN2CCCC(CN(C)C(=O)c3ccoc3)C2)cc1 (stereo not given)	x	16µM*	2.2µM*	2.5µM*	15µM*	x
CCOC(=O)c1cc(-c2cccc(C(F)(F)F)c2)nc2nc(SC)[nH]c(=O)c12	5%	-6%	-2%	-2%	12µM*	0%
COc1ccc(-n2nc(C(=O)NCC(=O)N3CCCC3)c3ccccc3c2=O)cc1Cl	x	-5%	11%	-2%	8.5µM*	x
Cc1ccc(S(=O)(=O)Nc2ccc3nc(-c4cccn4C)[nH]c3c2)cc1	8.9µM*	0%	-1%	6%	-16%	-1%
Cc1ccc(Cl)cc1NC(=O)c1oc2c(c1C)-c1[nH]ncc1CC2	x	x	x	x	-2%	x
O=C(C[n+]1ccc(/C=C/c2ccccc2)cc1)c1ccc2c(c1)OCCO2	x	-12%	-11%	-4%	0%	x
Cc1occc1C(=O)N/N=C/c1ccccc1[N+](=O)[O-]	x	u	4µM*	3.2µM*	9.5µM*	x
CCSc1nnc(NC(=O)c2cc3c(s2)CCCC3)s1	u	7%	1.6µM*	2.5µM*	u	-2%
CN(c1ccccc1)c1ccc(/C=C/[N+](=O)[O-])cc1	-84%	-6%	17%	9%	11µM*	-4%
CCCc1cc(-c2ccc3c(c2)COc2c4ccccc4nn2-3)on1	x	u	2.8µM*	2.8µM*	1.1µM*	x
O=C(NCCc1ccccn1)c1cc(-c2ccccc2Cl)nc2ccccc12	-49%	-2%	9%	1%	5%	4%
Oc1c(C2=NCCNC(C(F)(F)F)=C2)ccc2ccccc12	11µM*	9.2µM*	2.2µM*	2.8µM*	4.8µM*	-3%
Cc1cccc(C(=O)NC(=S)Nc2ccccc2C(F)(F)F)c1	2%	-1%	12%	17%	-19%	-2%
N#Cc1c(/N=C/c2ccco2)sc2c1CCC2	x	2%	-1%	-3%	2.4µM*	-28%
O=c1oc2ccc3ccccc3c2cc1-c1nnc(-c2ccccc2)o1	-15%	-2%	-8%	-1%	-18%	-2%
COc1cc(C(=O)Nc2ccc3c(c2)OCCO3)ccc1OC(F)F	14µM*	u	2.8µM*	3.2µM*	6µM*	-17%
COc1cccc(/C=N/NC(=O)c2ccncc2)c1OC(=O)c1ccc(Br)cc1	x	2%	-10%	-6%	-8%	x
Cc1ccc(-c2nc(CCNC(=O)C(=O)Nc3c(C)cccc3C)cs2)cc1	x	x	x	x	1%	x
CC(=O)c1ccc(N2CCN(C(=O)c3cc(-c4cccnc4)nc4ccc(Br)cc34)CC2)cc1	-19%	-9%	0%	2%	11µM*	-1%
Cc1ccccc1C(=O)NCCSc1ccccc1	13µM*	7.3µM*	2.8µM*	3.5µM*	9.5µM*	-6%
COc1ccc(OC(C)C(=O)NCc2nc(-c3ccc(Cl)cc3)no2)cc1 (stereo not given)	-90%	x	x	x	-14%	x
Cc1ccc(C2c3c(oc4ccccc4c3=O)C(=O)N2CCCN2CCOCC2)o1 (stereo not given)	7.1µM*	7%	1%	2%	3%	-3%
CS(=O)(=O)c1ccc2nc(NC(=O)c3ccc(Cl)cc3)sc2c1	x	0%	24%	3%	u	x
CCOCCc1nn2c(=O)cc(COC(=O)c3ccco3)nc2s1	x	x	x	x	-4%	x
CCOc1ccc(Nc2n[nH]c(=S)s2)cc1	x	u	1.8µM*	2.5µM*	u	x
O=C(Nc1cccc(Cl)c1)c1cnccn1	x	14%	25%	3%	-12%	x

Source: PubChem BioAssay (National Center for Advancing Translational Sciences (NCATS))
